Reference: PubChem BioAssay AID1851 (National Center for Advancing Translational Sciences (NCATS), 2009)
Values joined by “and” are separate entries in the source; they are usually repeats but may differ in a detail not shown here. Equal entries are not always repeated. The campaign covered roughly 16,000 compounds. About 5,700 (36%) were called active. Another 24% or so got no clear call; they are omitted. Calls follow the shape of the dose curve; as a rule, active = well fitted curve in the direction sought with a large enough effect; inconclusive = small, poorly fitted or top-dose-only effect, or effect the other way; inactive = no such curve, though single readings can be large or run the other way. Some of the results follow.

Biological target: Cytochrome P450 1A2 (Homo sapiens) (UniProt P05177)
Sequence (P05177 whole entry, looked up): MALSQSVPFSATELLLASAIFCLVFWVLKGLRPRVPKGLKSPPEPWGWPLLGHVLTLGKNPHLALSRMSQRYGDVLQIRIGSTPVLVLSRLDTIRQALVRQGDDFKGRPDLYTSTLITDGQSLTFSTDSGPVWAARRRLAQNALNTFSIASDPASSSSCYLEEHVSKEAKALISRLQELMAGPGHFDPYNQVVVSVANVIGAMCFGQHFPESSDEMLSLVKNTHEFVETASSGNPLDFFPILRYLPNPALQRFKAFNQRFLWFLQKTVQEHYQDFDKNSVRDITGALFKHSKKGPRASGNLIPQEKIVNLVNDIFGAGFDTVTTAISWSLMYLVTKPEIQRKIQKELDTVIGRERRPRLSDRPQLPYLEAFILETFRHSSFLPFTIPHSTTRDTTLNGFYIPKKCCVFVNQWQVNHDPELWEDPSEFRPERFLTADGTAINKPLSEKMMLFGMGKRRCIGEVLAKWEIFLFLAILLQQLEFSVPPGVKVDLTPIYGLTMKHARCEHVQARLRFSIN
Experiment: Cytochrome panel assay with activity outcomes
Conditions: recombinant CYP, pro-luciferin dealkylation, luminescence, p450-cyp1a2; series mostly up to 57.1 µM; activity, negative = inhibition: at the top concentration
% is scaled to controls: 0 for no effect and ±100 for the full control effect.

| SMILES | activity, negative = inhibition | AC50 |
| --- | --- | --- |
| COc1ccc2[nH]cc(CCNc3ncnc4ccc(-c5ccoc5)cc34)c2c1 | – | 0.316 µM (active) |
| Cc1ccc(S(=O)(=O)N[C@H](C(=O)O)C(C)C)cc1 | -11% [at 11.4 µM] (inactive) | – |
| Nc1nonc1-c1noc(CCCN2C(=O)c3ccccc3C2=O)n1 | – | 14.1 µM (active) |
| Brc1ccc(C2=Nn3c(nnc3-c3cccnc3)SC2)s1 | – | 5.01 µM (active) |
| Fc1nc(N2CCCC2)c(F)c(Oc2ccccc2Oc2c(F)c(F)nc(N3CCCC3)c2F)c1F | -26.3% (inactive) | – |
| COc1ccc(Oc2ncc3nc(-c4cc(F)cc(F)c4)c(=O)n(C)c3n2)cc1 | – | 3.16 µM (active) |
| COC(=O)c1ccc(Oc2nc(N(C)C)nc(N3CCOCC3)n2)cc1 | – | 3.55 µM (active) |
| CN(C)C(=O)c1ccc(-c2nccc(-n3ccnc3)n2)cc1 | – | 15.8 µM (active) |
| COC(=O)C(Cc1c[nH]c2ccccc12)NC(=O)C(C)C (stereo not given) | -15.1% (inactive) | – |
| COc1ccc(-n2c(=O)c(-c3cccc(C#N)c3)nc3cnc(N4CCNCC4)nc32)cc1 | – | 15.8 µM (active) |
| Cc1nc2ncnn2c(C)c1CCC(=O)N1CCN(C(=O)c2ccco2)CC1 | 2.36% (inactive) | – |
| COc1ccc(N2CCN(C(=S)Nc3cccc(C)c3)CC2)cc1 | -11% (inactive) | – |
| CC(C)CC(=O)Nc1ccccc1-c1nnn(CC(=O)N2CCc3ccccc3C2)n1 | -27% (inactive) | – |
| Cc1cnc(CNc2ncncc2-c2ccccc2CN(C)C)cn1 | – | 12.6 µM (active) |
| O=C(c1ccco1)N1CCC2(CC1)CN(c1ccccc1)C2 | -12.3% (inactive) | – |
| COC(=O)C1=C(C)OC(N)=C(C#N)C1c1cc(OC)ccc1OC (stereo not given) | – | 15.8 µM (active) |
| CN(C)C(N)=NCCC[C@H](N)C(=O)O | 1.02% (inactive) | – |
| CCN1C(=O)[C@H]2[C@H]3[C@H](O)[C@H](O)C/C(=N/OC[C@@H](O)[C@H]4O[C@H]5OC(C)(C)O[C@H]5[C@@H]4O)[C@@H]3CC[C@@H]2C1=O | -1.85% [at 11.4 µM] (inactive) | – |
| CCOC(=O)Cc1csc(NS(=O)(=O)c2ccccc2)n1 | -16.9% (inactive) | – |
| COc1ccccc1CNc1ccnc(-c2ccc(N(C)C)cc2)n1 | – | 0.794 µM (active) |
| CN1CCCN(C)C1c1cc([N+](=O)[O-])ccc1O | -14.3% [at 11.4 µM] (inactive) | – |
| CC1=C(C(=O)OCc2ccccc2)C(c2ccc(Cl)cc2)NC(=O)N1CCCCCC(=O)O (stereo not given) | – | 25.1 µM (active) |
| c1ccc2c(c1)C(=Nc1ccc(N=C3c4ccccc4-c4ccccc43)cc1)c1ccccc1-2 | -19.6% [at 2.29 µM] (inactive) | – |
| N#CCCn1c(=O)c(-c2cccc(C#N)c2)nc2cnc(Oc3cccc(Cl)c3)nc21 | -17.1% (inactive) | – |

| SMILES | activity, negative = inhibition | AC50 |
| --- | --- | --- |
| COc1cccc(-c2csc(N3CCN(C(=S)Nc4ccccc4)CC3)n2)c1 | – | 3.16 µM (active) |
| COc1ccc(-n2ccnc2SCC(=O)Nc2ccccc2)cc1 | – | 12.6 µM (active) |
| Cc1cc(=O)oc(C)c1C(=O)NCc1cccnc1 | – | 4.47 µM (active) |
| COc1ccc(OCc2nnc(SCC(=O)O)n2N)cc1 | -20.8% (inactive) | – |
| CS(=O)c1ccc(-c2nc(-c3ccc(F)cc3)c(-c3ccncc3)[nH]2)cc1 (stereo not given) | – | 0.631 µM (active) |
| CCN1C(=O)[C@@H]2[C@H]3C(=CC[C@@H]2C1=O)C1(OCCCO1)[C@H]1O[C@@H]1[C@H]3O | -2.44% [at 11.4 µM] (inactive) | – |
| C/C=C\C1=C(CO)[C@H](O)[C@H]2O[C@H]2[C@H]1O | -3.7% [at 11.4 µM] (inactive) | – |
| COc1ccc(-n2c(=O)cnc3cnc(N4CCNCC4)nc32)cc1 | – | 12.6 µM (active) |
| CC(=O)N1CC2(CC2)CC1c1ccccc1 (stereo not given) | 14.3% (inactive) | – |
| Cc1cc(C)c2cc(CN(Cc3nnnn3Cc3ccc(F)cc3)C3CCCC3)c(=O)[nH]c2c1 | – | 14.1 µM (active) |
| NCCCCC(=O)O | -7.26% (inactive) | – |
| COc1ccc(OC(=O)c2ccncc2)cc1 | – | 6.31 µM (active) |
| CN(C)c1ccc(-c2ccc3ncnc(N4CCNCC4)c3c2)cc1 | – | 2.51 µM (active) |
| N[C@@H](C(=O)O)c1ccc(C(=O)O)c(O)c1 | -18.4% (inactive) | – |
| Cc1cnc(CNc2ncnc3ccc(-c4ccccc4Cl)cc23)cn1 | – | 6.31 µM (active) |
| OC[C@@H]1O[C@@H](n2cnc3c(NC4CCCC4)ncnc32)[C@@H](O)[C@H]1O | -3.56% (inactive) | – |
| Clc1ccc2[nH]cc(-c3nnnn3-c3ccccc3)c2c1 | – | 7.94 µM (active) |
| FC(F)(F)c1nc(-c2ccncc2)ncc1-c1nnnn1-c1ccccc1 | – | 25.1 µM (active) |
| Cc1ccc(NC(=O)CCN2C(=O)c3ccncc3C2=O)cc1 | -35% (inactive) | – |
| O=C(O)[C@@H]1CCCN1 | -12% [at 11.4 µM] (inactive) | – |
| CCCc1c(-c2ccc(O)cc2)nn(-c2ccc(O)cc2)c1-c1ccc(O)cc1 | – | 20 µM (active) |
| CC(C)[C@H](NC(=O)OC(C)(C)C)[C@@H](O)CC(=O)C(C)(C)C | 0.674% [at 11.4 µM] (inactive) | – |
| COC(=O)c1cc(=O)n(C2CC2)c(=NC2CC2)s1 | – | 2 µM (active) |
| Cc1noc(N)c1C(=O)Nc1ccc(F)cc1 | – | 8.91 µM (active) |

| SMILES | activity, negative = inhibition | AC50 |
| --- | --- | --- |
| Cc1ccc(CSc2nnc3c(n2)OC2(Nc4ccccc4-3)C(=O)Nc3ccc(F)cc32)cc1 (stereo not given) | – | 14.1 µM (active) |
| NC(N)=N/N=C(\c1ccc(Cl)cc1)C1CC1 | – | 0.794 µM (active) |
| CC(=O)O[C@]1(C)N=NC2(CCCCC2)O1 | -9.6% [at 11.4 µM] (inactive) | – |
| CCOCc1cnc(C)nc1NCC(=O)c1c(C)[nH]c2ccccc12 | 9.26% (inactive) | – |
| COc1cccc(Nc2nc(-c3ccc(O)cc3)cs2)c1 | – | 1 µM (active) |
| CN1C[C@H](c2ccccc2)C(O)([C@]2(c3ccccc3)CN(C)C[C@@H](c3ccccc3)C2=O)[C@H](c2ccccc2)C1 (stereo not given in full) | -5.45% [at 11.4 µM] (inactive) | – |
| COc1cc(/C=C2/C(=N)N3OC(C)=CC3=NC2=O)ccc1OCCOc1ccc(C)cc1 | -8.75% (inactive) | – |
| COc1c(O)cc2c(c1O)[C@@H]1O[C@@H](CO)[C@@H](O)[C@@H](O)[C@@H]1OC2=O | -3.97% [at 25.6 µM] (inactive) | – |
| C#CCCCO/N=C1/C[C@@H](O)[C@@H](O)[C@@H]2[C@@H]3C(=O)N(C[C@@H]4CCCO4)C(=O)[C@H]3CC[C@@H]12 | 1.69% [at 11.4 µM] (inactive) | – |
| CCCC[P+](CCCC)(CCCC)Cc1ccc(NC(=O)[C@@H](Cc2ccc3ccccc3c2)NC(=NC2CCCCC2)NC2CCCCC2)cc1 | – | 31.6 µM (active) |
| COc1ccccc1CN1CC[C@@]2(CCCN(C(=O)c3cccn3C)C2)C1 | 2.49% (inactive) | – |
| CN(C)C(=O)c1ccc(-c2nccc(NCc3cccs3)n2)cc1 | – | 15.8 µM (active) |
| COc1ccccc1NC(=O)CN1CCN(c2ccccc2F)CC1 | – | 25.1 µM (active) |
| COc1cccc(Cn2c(=O)c(-c3cn(C)c4ccccc34)nc3cncnc32)c1 | – | 1 µM (active) |
| O=C(c1cc(-c2cccs2)on1)N1CCN(c2ccc(F)cc2)CC1 | – | 2.82 µM (active) |
| N[C@@H](C(=O)O)[C@H](CC(=O)O)c1ccc(Cl)cc1 | -8.76% (inactive) | – |
| CCOc1ccc(NC2=NCC(=O)N2Cc2cccs2)cc1 | – | 22.4 µM (active) |
| CC(=O)OC[C@@H]1O[C@H](CCO/N=C\[C@@H](C)[C@H](OCc2ccccc2)C(C)C)C=C[C@@H]1OC(C)=O | 9.09% [at 11.4 µM] (inactive) | – |
| CN(Cc1ccccc1)S(=O)(=O)c1ccc(OCC(=O)N2CCOCC2)cc1 | -10.9% (inactive) | – |
| O=C(N/N=C/c1ccco1)/C(=C/c1cccc([N+](=O)[O-])c1)NC(=O)c1ccccc1 | 12.9% (inactive) | – |
| O=S(=O)(O)c1cc(O)c2c(N=Cc3ccccc3O)cc(S(=O)(=O)O)cc2c1 | -23.7% [at 2.29 µM] (inactive) | – |
| CCCCC(=O)OCc1cn(-c2ccc(Cl)cc2)nn1 | – | 0.447 µM (active) |
| Fc1ccc(CN(C2=NCCN2)c2c(Cl)cccc2Cl)cc1 | 6.63% (inactive) | – |
| Cc1ccccc1-n1ncc2c(SCC(=O)N3c4ccccc4CC3C)ncnc21 (stereo not given) | -27.5% (inactive) | – |

| SMILES | activity, negative = inhibition | AC50 |
| --- | --- | --- |
| CCCC(=O)N1CCN(c2ccc(NC(=O)c3ccc(OCC)c([N+](=O)[O-])c3)cc2)CC1 | -8.1% (inactive) | – |
| C=CC[C@@H]1C=C[C@H](O/N=C(\C)CCN2CCc3nc(-c4ccccc4)c(-c4ccccc4)cc3C2)[C@H](CO)O1 | 5.54% [at 11.4 µM] (inactive) | – |
| O=S(=O)(c1ccccc1)N1CCC2(CC1)CN(c1ncccn1)C2 | -3.35% (inactive) | – |
| C[N+]1(CCCC[N+]2(C)CCCCCCC2)CCCCCCC1 | -10.4% [at 2.29 µM] (inactive) | – |
| Cc1ccc(C)n1C(Cc1ccccc1)C(=O)O (stereo not given) | 6.11% [at 11.4 µM] (inactive) | – |
| CCCc1nnc(SCC(=O)N2CCCCC2C)n1CCCOC (stereo not given) | 4.74% (inactive) | – |
| COc1ccccc1Cn1c(=S)[nH]c2cc(C(=O)N3CCN(C)CC3)ccc2c1=O | -25.6% (inactive) | – |
| CN(C)c1ncc2nc(-c3ccc(F)cc3)c(=O)n(Cc3ccc(F)cc3)c2n1 | 9.91% (inactive) | – |
| COCCCNC(=O)C(=O)N/N=C/c1ccc(OCC(=O)Nc2cccc(Cl)c2C)c(OC)c1 | -23.7% (inactive) | – |
| O=C(CCNS(=O)(=O)c1cccs1)N1CCCCCC1 | -3.69% (inactive) | – |
| CC(C)C(=O)Nc1ccc(NC(=O)c2cccnc2)cn1 | -6.09% (inactive) | – |
| Cc1nn(-c2ccc(F)cc2)c(Cl)c1/C=C(\CCC(=O)O)c1nc2ccccc2s1 | -0.314% (inactive) | – |
| Cc1cc(N)c2cc(NC(=O)Nc3ccc4nc(C)cc(N)c4c3)ccc2n1 | -1.54% [at 11.4 µM] (inactive) | – |
| Cc1ccc(NC(=O)NNS(=O)(=O)c2ccc(Br)cc2)cc1 | -8.48% (inactive) | – |
| c1cncc(-c2cncnc2-n2ccnc2)c1 | – | 20 µM (active) |
| O=C(Cc1ccccc1I)Nc1ccccc1 | – | 12.6 µM (active) |
| O=C(c1ccncc1)N1CCC2(CCCN(C(c3ccccc3)c3ccccc3)C2)CC1 | – | 0.2 µM (active) |
| Cc1cn([C@H]2C[C@H](O)[C@@H](COC(N)=O)O2)c(=O)[nH]c1=O | -14.6% [at 2.29 µM] (inactive) | – |
| CCOC(=O)c1sc(NC(=O)CSc2nc(C)cc(C)c2C#N)c(C#N)c1C | -28.8% (inactive) | – |
| Nc1ccccc1C#Cc1ccccc1 | – | 501 nM (active) and 1.58 µM (active) |
| CN(C)S(=O)(=O)c1ccc(C(=O)Nc2ccc(CN3CCCC3)cc2)cc1 | – | 25.1 µM (active) |
| CN1CCN(c2ncnc3ccc(-c4ccc5c(c4)OCO5)cc23)CC1 | – | 2.51 µM (active) |
| Cc1sc2ccccc2[n+]1CCC(=O)O | -3.71% [at 11.4 µM] (inactive) | – |
